{"source": "PubChem BioAssay (NCATS)", "key": {"[1]": {"test_system": "Zika virus NS2B-NS3 protease (unlinked complex)", "test": "Primary screen GU Rhodamine qHTS for Zika virus inhibitors: Unlinked NS2B-NS3 protease assay (AID 1347159); also: nearly all actives have a fitted effect of over 60% in size", "method_in_brief": "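Noncovalent NS2B hydrophilic domain/NS3 protease complex (25 nM final) in 10 mM Tris-HCl pH 8.0, 0.01% Tween 20, preincubated 15 min with compounds (up to 114 microM), then 1.5 microM Rhodamine110 substrate. Fluorescence change over 15 min fitted to 4-parameter Hill.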"}, "[2]": {"test_system": "Zika virus NS2B-NS3 protease (linked construct)", "test": "Primary screen NINDS Rhodamine qHTS for Zika virus inhibitors (AID 1347160); also: nearly all actives have a fitted effect of over 55% in size", "method_in_brief": "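Purified NS2B-NS3 protease with the NS2B hydrophilic domain joined by a flexible linker (25 nM) in 10 mM Tris-HCl pH 8.0, 0.01% Tween 20, preincubated 15 min at RT with compound; Rhodamine110 peptide substrate 1.5 µM; fluorescence change over 15 min; 4-parameter Hill fit.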"}}, "note": "Inconclusive results are not listed. Where a call stands in place of a potency, no number is given. Activity calls are given as the source filed them. Calls follow the shape of the dose curve; as a rule, active = well fitted inhibition curve with a large enough effect; inconclusive = small, poorly fitted or top-dose-only effect; inactive = no such curve, though single readings can be large or run the other way."}
{"smiles": "CC(C)(OC1OC(CO)C(O)C(O)C1O)C1CCC(O)(CO)C2CC(=O)C(C)(O)C2C1", "note": "(stereo not drawn)", "values": [{"measurement": "Potency", "setting": "[1]", "result": "inactive"}, {"measurement": "Potency", "setting": "[2]", "result": "inactive"}]}
{"smiles": "C[C@@H]1[C@H](O)[C@@H]2OC(=O)C3=C2[C@H](CCC3)[C@@]12C[C@@H](c1ccoc1)OC2=O", "values": [{"measurement": "Potency", "setting": "[1]", "result": "inactive"}, {"measurement": "Potency", "setting": "[2]", "result": "inactive"}]}
{"smiles": "O=C(OC[C@H]1O[C@H](O[C@]2(CO)O[C@H](CO)[C@@H](O)[C@@H]2O)[C@H](O)[C@@H](O)[C@@H]1O)c1ccc(O)cc1", "values": [{"measurement": "Potency", "setting": "[1]", "result": "inactive"}, {"measurement": "Potency", "setting": "[2]", "result": "inactive"}]}
{"smiles": "CC(C)=CCC/C(C)=C/CO[C@@H]1O[C@H](CO[C@@H]2OC[C@](O)(CO)[C@H]2O)[C@@H](O)[C@H](O)[C@H]1O", "values": [{"measurement": "Potency", "setting": "[1]", "result": "inactive"}, {"measurement": "Potency", "setting": "[2]", "result": "inactive"}]}
{"smiles": "Cc1cccc(NC(=O)CN2CCC(c3ccccn3)CC2)c1", "values": [{"measurement": "Potency", "setting": "[1]", "result": "inactive"}, {"measurement": "Potency", "setting": "[2]", "result": "inactive"}]}
{"smiles": "CC1(C)C(=O)N2c3ccccc3C(O)(CC(C(=O)O)n3cnc4ccccc4c3=O)C2N1O", "note": "(stereo not drawn)", "values": [{"measurement": "Potency", "setting": "[1]", "result": "inactive"}, {"measurement": "Potency", "setting": "[2]", "result": "inactive"}]}
{"smiles": "C[C@@H]1O[C@@H](O[C@H]2[C@@H]3C=CO[C@@H](O[C@@H]4O[C@H](CO)[C@@H](O)[C@H](O)[C@H]4O)[C@@H]3[C@@]3(CO)O[C@@H]23)[C@H](O)[C@H](OC(=O)/C=C/c2ccc(O)cc2)[C@H]1OC(=O)/C=C/c1ccc(O)cc1", "values": [{"measurement": "Potency", "setting": "[1]", "result": "inactive"}, {"measurement": "Potency", "setting": "[2]", "result": "inactive"}]}
{"smiles": "O=C(/C=C/c1ccccc1)O[C@@H]1[C@@H](CO)O[C@@](CO)(O[C@H]2O[C@H](CO)[C@@H](O)[C@H](O)[C@H]2O)[C@H]1O", "values": [{"measurement": "Potency", "setting": "[1]", "result": "inactive"}, {"measurement": "Potency", "setting": "[2]", "result": "inactive"}]}
{"smiles": "COc1c2ccoc2nc2c(OC)c(O[C@@H]3O[C@@H](C)[C@H](O)[C@@H](O[C@@H]4O[C@H](CO)[C@@H](O)[C@H](O)[C@H]4O)[C@H]3OC(C)=O)ccc12", "values": [{"measurement": "Potency", "setting": "[1]", "result": "inactive"}, {"measurement": "Potency", "setting": "[2]", "result": "inactive"}]}
